# Records with an inconclusive call do not appear. Where a call stands in place of a potency, no number is given. Unmarked numbers belong to inactive results. The source made the active and inactive calls. Calls come from the whole dose curve; as a rule, active = well fitted curve in the direction sought with a large enough effect in the repeat runs; inconclusive = weak or mixed curves; inactive = no such curve, though single readings can be large; an effect the other way counts as inactive or inconclusive.
# What was measured:
# [1] = molecular target: Nuclear receptor subfamily 1 group I member 2 (Homo sapiens) (UniProt O75469); test: Human pregnane X receptor (PXR) small molecule agonists, qHTS assay (AID 1346982); conditions: PXR-Luc HepG2, CYP3A4 luciferase reporter, 24 h; series mostly up to 92.4 µM; note: nearly all actives have a fitted effect of over 35% in size; note: potency is the fitted concentration of half-maximal effect
# Nuclear receptor subfamily 1 group I member 2 (Homo sapiens), sequence (O75469 whole entry, looked up): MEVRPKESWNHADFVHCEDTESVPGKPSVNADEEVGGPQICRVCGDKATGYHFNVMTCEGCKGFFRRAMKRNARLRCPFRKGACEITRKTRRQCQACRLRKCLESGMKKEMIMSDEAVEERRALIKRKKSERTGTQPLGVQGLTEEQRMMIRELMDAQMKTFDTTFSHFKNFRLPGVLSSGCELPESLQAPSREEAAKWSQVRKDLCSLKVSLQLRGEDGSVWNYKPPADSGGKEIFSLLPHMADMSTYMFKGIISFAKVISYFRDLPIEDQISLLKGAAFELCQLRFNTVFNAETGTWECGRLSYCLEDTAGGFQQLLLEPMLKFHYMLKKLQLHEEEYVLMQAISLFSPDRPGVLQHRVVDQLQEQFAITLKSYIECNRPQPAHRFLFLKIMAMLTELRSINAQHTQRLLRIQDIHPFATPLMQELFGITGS
# Summary of the method: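 Luciferase signal from ONE-Glo (30 min, room temperature) measured activation of hPXR-driven CYP3A4 reporter expression in PXR-Luc HepG2 cells treated with compounds for 24 hr at 37 C.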
# [2] = molecular target: Cytochrome P450 2D6 (Homo sapiens) (UniProt P10635); test: Cytochrome P450 Family 2 Subfamily D Member 6 (CYP2D6) small molecule antagonists: luciferase reporter qHTS assay (AID 1671196); conditions: P450-Glo CYP2D6 enzyme assay, luciferin luminescence, 1 h; series mostly up to 115 µM; note: nearly all actives have a fitted effect of over 50% in size; note: potency is the fitted concentration of half-maximal effect
# Cytochrome P450 2D6 (Homo sapiens), sequence (P10635 whole entry, looked up): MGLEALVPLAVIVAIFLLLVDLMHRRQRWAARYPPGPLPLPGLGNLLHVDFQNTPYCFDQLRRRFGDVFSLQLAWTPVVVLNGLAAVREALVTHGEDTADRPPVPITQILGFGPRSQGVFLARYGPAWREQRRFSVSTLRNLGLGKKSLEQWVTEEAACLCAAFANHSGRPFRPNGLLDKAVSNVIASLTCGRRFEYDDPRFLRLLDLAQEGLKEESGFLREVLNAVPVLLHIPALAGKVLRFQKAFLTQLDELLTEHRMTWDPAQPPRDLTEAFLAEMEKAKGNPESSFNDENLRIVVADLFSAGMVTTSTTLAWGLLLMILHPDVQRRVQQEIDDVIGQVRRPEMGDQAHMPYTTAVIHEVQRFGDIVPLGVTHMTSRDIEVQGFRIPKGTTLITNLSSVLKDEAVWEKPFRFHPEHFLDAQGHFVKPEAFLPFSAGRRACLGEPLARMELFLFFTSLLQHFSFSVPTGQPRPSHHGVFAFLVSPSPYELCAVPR
# Summary of the method: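 Read-out is luminescence from luciferin formed by CYP2D6 turnover of a proluciferin substrate, recorded as relative luminescence units. Reactions ran 1 h at room temperature after NADPH regeneration solution was added.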
# [3] = molecular target: Cytochrome P450 2C19 (Homo sapiens) (UniProt P33261); test: Cytochrome P450 Family 2 Subfamily C Member 19 (CYP2C19) small molecule antagonists: luciferase reporter qHTS assay (AID 1671197); conditions: P450-Glo CYP2C19 enzyme, luciferin luminescence, 1 h; series mostly up to 115 µM; note: nearly all actives have a fitted effect of over 65% in size; note: potency is the fitted concentration of half-maximal effect
# Cytochrome P450 2C19 (Homo sapiens), sequence (P33261 whole entry, looked up): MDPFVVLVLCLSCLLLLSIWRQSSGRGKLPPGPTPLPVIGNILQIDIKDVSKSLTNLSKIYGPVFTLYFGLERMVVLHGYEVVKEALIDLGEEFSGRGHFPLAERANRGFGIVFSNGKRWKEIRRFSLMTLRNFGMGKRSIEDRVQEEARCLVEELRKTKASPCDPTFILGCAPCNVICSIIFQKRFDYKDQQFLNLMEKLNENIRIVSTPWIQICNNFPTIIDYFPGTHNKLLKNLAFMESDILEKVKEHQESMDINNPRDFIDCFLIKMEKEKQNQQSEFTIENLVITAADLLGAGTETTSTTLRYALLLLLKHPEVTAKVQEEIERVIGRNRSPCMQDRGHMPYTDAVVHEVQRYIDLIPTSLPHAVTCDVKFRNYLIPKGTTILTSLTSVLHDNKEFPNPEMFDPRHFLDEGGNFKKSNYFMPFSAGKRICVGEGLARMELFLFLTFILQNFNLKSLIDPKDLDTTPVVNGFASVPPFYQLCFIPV
# Summary of the method: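 CYP2C19 P450-Glo, 1536-well qHTS. Cpd + enzyme/proluciferin substrate 10 min RT; + NADPH regen, 37C 1 h; stop with luciferin detection reagent, 20 min RT, luminescence (RLU). Pos ctrl ketoconazole.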
# [4] = molecular target: Cytochrome P450 1A2 (Homo sapiens) (UniProt P05177); test: Cytochrome P450 Family 1 Subfamily A Member 2 (CYP1A2) small molecule antagonists: luciferase reporter qHTS assay (AID 1671199); conditions: P450-Glo CYP1A2 enzyme, luciferin luminescence, 1 h; series mostly up to 115 µM; note: nearly all actives have a fitted effect of over 50% in size; note: potency is the fitted concentration of half-maximal effect
# Cytochrome P450 1A2 (Homo sapiens), sequence (P05177 whole entry, looked up): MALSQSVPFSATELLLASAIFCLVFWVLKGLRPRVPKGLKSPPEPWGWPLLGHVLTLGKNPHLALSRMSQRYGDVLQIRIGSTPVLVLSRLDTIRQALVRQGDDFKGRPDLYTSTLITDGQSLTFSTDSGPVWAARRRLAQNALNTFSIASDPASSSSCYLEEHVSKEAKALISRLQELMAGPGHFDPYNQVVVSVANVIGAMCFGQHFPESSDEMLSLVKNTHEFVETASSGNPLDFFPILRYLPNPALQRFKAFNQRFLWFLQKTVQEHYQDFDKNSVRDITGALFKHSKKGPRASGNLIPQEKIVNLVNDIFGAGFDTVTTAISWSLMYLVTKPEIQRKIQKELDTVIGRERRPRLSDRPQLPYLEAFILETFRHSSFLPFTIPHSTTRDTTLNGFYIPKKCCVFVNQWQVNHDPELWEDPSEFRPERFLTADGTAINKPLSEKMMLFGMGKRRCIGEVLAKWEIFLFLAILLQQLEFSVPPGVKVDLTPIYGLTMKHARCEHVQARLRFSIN
# Summary of the method: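 P450-Glo CYP1A2, 1536-well qHTS: enzyme/proluciferin substrate + cpd (DMSO), 10 min RT; NADPH regen, 1 h RT; detection reagent, 20 min; luminescence, RLU.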
# [5] = molecular target: Voltage-gated inwardly rectifying potassium channel KCNH2 (Homo sapiens) (UniProt Q12809); test: Human Ether-a-go-go-Related Gene (hERG) channel small molecule antagonists: fluorescence cell-based qHTS assay (AID 1671200); conditions: hERG-U2OS cells, FluxOR thallium flux fluorescence; series mostly up to 76.8 µM;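 note: hERG-expressing U2OS cells given a thallium stimulus after FluxOR II dye loading; nearly all actives have a fitted effect of over 50% in size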
# Voltage-gated inwardly rectifying potassium channel KCNH2 (Homo sapiens), sequence (Q12809 whole entry, looked up): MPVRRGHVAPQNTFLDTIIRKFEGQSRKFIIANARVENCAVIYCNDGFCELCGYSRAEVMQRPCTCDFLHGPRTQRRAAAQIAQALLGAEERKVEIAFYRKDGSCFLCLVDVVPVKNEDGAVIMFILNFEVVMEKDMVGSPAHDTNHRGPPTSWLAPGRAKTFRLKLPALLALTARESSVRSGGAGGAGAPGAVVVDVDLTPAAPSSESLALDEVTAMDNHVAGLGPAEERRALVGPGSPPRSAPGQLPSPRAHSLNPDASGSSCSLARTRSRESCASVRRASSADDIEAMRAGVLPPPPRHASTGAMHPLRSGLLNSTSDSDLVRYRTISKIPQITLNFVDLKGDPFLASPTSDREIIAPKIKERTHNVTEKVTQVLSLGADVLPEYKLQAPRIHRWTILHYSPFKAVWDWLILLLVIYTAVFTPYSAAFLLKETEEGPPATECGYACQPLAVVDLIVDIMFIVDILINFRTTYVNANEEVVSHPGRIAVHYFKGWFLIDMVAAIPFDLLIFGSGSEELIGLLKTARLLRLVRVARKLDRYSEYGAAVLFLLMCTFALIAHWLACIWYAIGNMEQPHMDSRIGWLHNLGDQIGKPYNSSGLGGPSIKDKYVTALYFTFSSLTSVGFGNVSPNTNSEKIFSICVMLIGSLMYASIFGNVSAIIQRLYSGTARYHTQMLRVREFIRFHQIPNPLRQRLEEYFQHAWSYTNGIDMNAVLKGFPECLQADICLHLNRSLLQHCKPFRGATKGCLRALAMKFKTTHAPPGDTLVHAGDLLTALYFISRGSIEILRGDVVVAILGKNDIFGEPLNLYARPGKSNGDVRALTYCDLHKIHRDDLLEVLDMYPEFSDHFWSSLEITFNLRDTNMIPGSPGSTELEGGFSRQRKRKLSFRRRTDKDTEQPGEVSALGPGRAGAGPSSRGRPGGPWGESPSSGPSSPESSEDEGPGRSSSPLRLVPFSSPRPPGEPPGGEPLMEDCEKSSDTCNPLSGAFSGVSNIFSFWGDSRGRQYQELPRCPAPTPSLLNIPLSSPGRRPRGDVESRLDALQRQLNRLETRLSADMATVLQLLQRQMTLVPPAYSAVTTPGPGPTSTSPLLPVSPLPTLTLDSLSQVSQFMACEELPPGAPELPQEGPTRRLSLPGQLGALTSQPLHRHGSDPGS
# Summary of the method: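 Channel function was assessed by thallium flux. Cells seeded the previous day and kept at 37 C took up FluxOR II dye over 1 h in the dark at room temperature, then sat another 10 min before stimulation.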
# [6] = molecular target: Cytochrome P450 3A4 (Homo sapiens) (UniProt P08684); test: Cytochrome P450 Family 3 Subfamily A Member 4 (CYP3A4) small molecule antagonists: luciferase reporter qHTS assay (AID 1671201); conditions: P450-Glo CYP3A4 enzyme, luciferin luminescence, 1 h; series mostly up to 115 µM; note: nearly all actives have a fitted effect of over 50% in size
# Cytochrome P450 3A4 (Homo sapiens), sequence (P08684 whole entry, looked up): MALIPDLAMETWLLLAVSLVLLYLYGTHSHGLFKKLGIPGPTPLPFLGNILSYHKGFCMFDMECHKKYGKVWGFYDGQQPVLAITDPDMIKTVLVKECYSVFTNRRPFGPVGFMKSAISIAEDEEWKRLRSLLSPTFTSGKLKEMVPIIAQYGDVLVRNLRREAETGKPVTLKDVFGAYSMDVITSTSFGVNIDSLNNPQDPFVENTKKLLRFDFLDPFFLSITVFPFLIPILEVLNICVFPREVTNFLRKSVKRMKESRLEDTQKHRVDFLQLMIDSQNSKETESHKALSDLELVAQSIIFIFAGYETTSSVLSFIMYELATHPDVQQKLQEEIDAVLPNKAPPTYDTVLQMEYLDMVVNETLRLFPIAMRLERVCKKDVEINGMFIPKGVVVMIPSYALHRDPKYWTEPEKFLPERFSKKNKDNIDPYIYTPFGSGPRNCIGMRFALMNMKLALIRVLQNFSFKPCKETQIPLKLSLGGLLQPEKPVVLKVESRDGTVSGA
# Summary of the method: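 Compounds in DMSO were pin-transferred onto CYP3A4 enzyme-substrate mix and held 10 min at room temperature. NADPH regenerating solution started the reaction for 1 h; luciferin detection reagent stopped it, and luminescence was read after 20 min.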
# [7] = molecular target: Cytochrome P450 2C9 (Homo sapiens) (UniProt P11712); test: Cytochrome P450 Family 2 Subfamily C Member 9 (CYP2C9) small molecule antagonists: luciferase reporter qHTS assay (AID 1671198); conditions: P450-Glo CYP2C9 enzyme assay, luciferin luminescence; series mostly up to 115 µM; note: nearly all actives have a fitted effect of over 50% in size; note: potency is the fitted concentration of half-maximal effect
# Cytochrome P450 2C9 (Homo sapiens), sequence (P11712 whole entry, looked up): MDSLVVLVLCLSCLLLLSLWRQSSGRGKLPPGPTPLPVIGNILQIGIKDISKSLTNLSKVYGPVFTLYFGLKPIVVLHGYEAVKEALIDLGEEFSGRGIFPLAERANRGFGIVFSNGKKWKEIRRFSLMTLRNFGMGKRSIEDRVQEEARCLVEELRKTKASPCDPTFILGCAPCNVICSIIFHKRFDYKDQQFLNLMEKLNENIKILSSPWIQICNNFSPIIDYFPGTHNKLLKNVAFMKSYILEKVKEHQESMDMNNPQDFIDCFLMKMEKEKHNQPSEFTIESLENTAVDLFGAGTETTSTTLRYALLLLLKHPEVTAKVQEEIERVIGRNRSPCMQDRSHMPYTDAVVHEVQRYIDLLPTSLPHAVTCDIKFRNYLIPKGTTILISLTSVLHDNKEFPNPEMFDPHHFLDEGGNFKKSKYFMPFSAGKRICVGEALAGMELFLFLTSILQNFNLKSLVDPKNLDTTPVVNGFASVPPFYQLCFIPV
# Summary of the method: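 Enzyme-substrate mix preincubated with compound 10 min at room temperature; reaction started with NADPH regeneration solution, 1 h 37C. Luminescent luciferin product read after 20 min detection reagent.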
smiles,measurement,setting,value
COCCC(=O)OC,Potency,[1],inactive
same,Potency,[2],inactive
same,Potency,[3],inactive
same,Potency,[4],inactive
same,Potency,[5],inactive
same,Potency,[6],inactive
C=COCCCC,Potency,[1],inactive
same,Potency,[2],inactive
same,Potency,[3],inactive
same,Potency,[4],inactive
same,Potency,[5],inactive
same,Potency,[6],inactive
Nc1cc([N+](=O)[O-])ccc1Cl,Potency,[1],inactive
same,Potency,[2],inactive
same,Potency,[7],inactive
same,Potency,[4],17.8 µM (active)
same,Potency,[5],inactive
CCN(CCC#N)c1ccc(N=Nc2ccc([N+](=O)[O-])cc2)cc1,Potency,[1],6.11 µM (active)
same,Potency,[2],inactive
same,Potency,[3],inactive
same,Potency,[4],inactive
same,Potency,[5],inactive
same,Potency,[6],inactive
[Cl][Eu]([Cl])[Cl],Potency,[1],inactive
same,Potency,[2],inactive
same,Potency,[3],inactive
same,Potency,[4],inactive
same,Potency,[5],inactive
same,Potency,[6],inactive
O=c1cc[nH]cc1,Potency,[1],inactive
same,Potency,[2],inactive
same,Potency,[3],inactive
same,Potency,[7],inactive
same,Potency,[5],inactive
same,Potency,[6],inactive
CCCCNc1ccc(NCCCC)c2c1C(=O)c1ccccc1C2=O,activation,[1],2.95% [at 19 µM]
same,"activity change, negative = inhibition",[2],0.95% [at 23.6 µM]
same,"activity change, negative = inhibition",[3],-5.26% [at 23.6 µM]
same,Potency,[4],3.79 µM (active)
same,"activity change, negative = inhibition",[5],-6.35% [at 15.8 µM]
same,"activity change, negative = inhibition",[6],15.3% [at 23.6 µM]
c1ccc2cc3c4ccccc4c4ccccc4c3cc2c1,Potency,[1],4.88 µM (active)
same,Potency,[2],inactive
same,Potency,[7],inactive
same,Potency,[4],0.225 µM (active)
same,Potency,[5],inactive
Cc1ccc(N=Nc2c(O)ccc3ccccc23)c(C)c1,Potency,[1],0.944 µM (active)
same,Potency,[2],17.4 µM (active)
same,Potency,[3],12.3 µM (active)
same,Potency,[4],3.47 µM (active)
same,Potency,[6],inactive
Cc1cccc2c1ccc1ccccc12,Potency,[1],inactive
same,Potency,[2],inactive
same,Potency,[3],79.6 µM (active)
same,Potency,[4],6.33 µM (active)
same,Potency,[5],inactive
same,Potency,[6],inactive
O=C(c1ccccc1)c1ccc(Cl)cc1,Potency,[1],inactive
same,Potency,[2],inactive
same,Potency,[3],15.9 µM (active)
same,Potency,[4],5.03 µM (active)
same,Potency,[5],inactive
same,Potency,[6],inactive
N#Cc1nc(Cl)c(Cl)c(Cl)c1Cl,Potency,[1],9.69 µM (active)
same,Potency,[2],inactive
same,Potency,[7],79.6 µM (active)
same,Potency,[4],5.03 µM (active)
same,Potency,[5],inactive
same,Potency,[6],inactive
Brc1cc(Br)cc(Br)c1,Potency,[1],inactive
same,Potency,[2],inactive
same,Potency,[3],inactive
same,Potency,[7],inactive
same,Potency,[5],inactive
same,Potency,[6],inactive
COc1c(Br)cc(Br)c(C)c1Br,Potency,[1],inactive
same,Potency,[2],inactive
same,Potency,[3],89.4 µM (active)
same,Potency,[4],3.56 µM (active)
same,Potency,[5],inactive
same,Potency,[6],inactive
c1ccc2c(c1)-c1ccc3ccc4cccc5cc-2c1c3c45,Potency,[1],inactive
same,Potency,[2],inactive
same,Potency,[3],inactive
same,Potency,[4],0.219 µM (active)
same,Potency,[5],inactive
same,Potency,[6],inactive
CCN(CC)c1ccc(C=O)c(O)c1,Potency,[1],61.1 µM (active)
same,Potency,[2],inactive
same,Potency,[4],17.8 µM (active)
same,Potency,[5],inactive
same,Potency,[6],inactive
Cc1ccc2sc3cccc(C)c3c2c1,Potency,[1],inactive
same,Potency,[3],inactive
same,Potency,[7],inactive
same,Potency,[4],2.52 µM (active)
same,Potency,[5],inactive
same,Potency,[6],inactive
